# Measurements from paper PMC12136788.
# Numbering of substitutions follows the chain as printed. The full ranking holds about 24,000 sequences; the median of “enrichment r” is about 0.99, and the highest 2% start at about 3.7. This excerpt belongs to a sample that is enriched for the highest values.
# T1: UNK ZnF1-3 (human, UniProt Q9C0B0 31-174)
# T1 sequence: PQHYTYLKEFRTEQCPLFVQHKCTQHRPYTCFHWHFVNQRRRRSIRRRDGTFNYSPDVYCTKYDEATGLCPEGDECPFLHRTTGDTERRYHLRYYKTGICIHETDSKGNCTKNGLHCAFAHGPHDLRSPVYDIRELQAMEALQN
# B1: 52098632_52100650_1216_3pUTR_ENSG00000128872_ENST00000249700|human|control|control (ssRNA)
# RNA: GGGAGUUCUACAGUCCGACGAUCUACCUUCGGUCUGCUUCAACUCUCUUCUUACGAACCAGGUCAUUAUUCUUUGUGAUGGCAGCUGCCACCCUUGUUCGUGGCCCUUGCUUGGUAAACUGGUAUCCAAACUUGAGGAUCCUUCAACAGAGGAUUGAGCAUCA
# B2: chr5:121736274:121736275:+_ENSMUSG00000042744_ENSMUST00000119892|mus_mus|FALSE|FALSE (ssRNA)
# RNA: GGGAGUUCUACAGUCCGACGAUCCUGGUGAAUGCACAUGGCGCCAACAUGGUGCAGUAACUGGUUUAUGACUUCAUUUGUGCUAAUGGCCUCUUCUUUGGGCUCGGUGAUGAUAUGGCUGACACCCAGUCUCUGGCACACGUACAACAGAGGAUUGAGCAUCA
# B3: chr3:128198961:128198962:-_ENSG00000179348_ENST00000341105|hu_hu|motif|central (ssRNA)
# RNA: GGGAGUUCUACAGUCCGACGAUCACUGGACCCAAAAAGAGUUUAAAAAUAAAACAAUUAACUCAUCAGCGAGUUAAGCCGGUGCAUUUUUUUAAUAUUUUUUCUUUUGUCUCAGAGUAGGAGGCGAGGGGGUUGAAGGGUUAGCAACAGAGGAUUGAGCAUCA
# B4: chr12:48362563:48362564:+_ENSG00000134291_ENST00000256686|hu_hu|hu_hu_hu_mus_False|58_78 (ssRNA)
# RNA: GGGAGUUCUACAGUCCGACGAUCUCCGUCAAGCCCUUCGAUAGACCCUUGCGGGGGUGGUAAAAACCACUUUGUAUUUCUAAAAAAAAGAAACGCCAAAAACUUUCCAAAAAGCGGGGGUGGGGUGAGGCGGGAGGGGGAGGUCAACAGAGGAUUGAGCAUCA
# B5: 119691784_119693947_668_CDS_ENSG00000158290_ENST00000371322|human|control|control (ssRNA)
# RNA: GGGAGUUCUACAGUCCGACGAUCGAGUUCUUCUAAAUUGUACUUAAUUGAAGUACUAUUCUGAAUAGCUUCCACUGCUUCUUUCAGUUUUUGCCAGGUUUCAUCUGUGUAGUUUUCUGGUAAUUUAGGCUUAUCUUUAAAGUUCAACAGAGGAUUGAGCAUCA
# B6: chr2:151326667:151326668:-_ENSG00000115963_ENST00000263895|hu_hu|FALSE|FALSE (ssRNA)
# RNA: GGGAGUUCUACAGUCCGACGAUCUUUAUUUGUCUUAUUUACACAUGCCAAGGUGGCAACGUGAAAAAUGUCUCUGACGCUAUUUUCCGACUGUAAAGCUGAGCAUUCGAUAUAAGUAGCUGCUCCAAUCUGUUUGGCCAUAUUCAACAGAGGAUUGAGCAUCA
# B7: chr14:105235747:105235748:-_ENSG00000142208_ENST00000407796|hu_hu|FALSE|FALSE (ssRNA)
# RNA: GGGAGUUCUACAGUCCGACGAUCACUUUUAUUGAAGAAUUUGGAGGGAAGGUUCCAUAUUAUAUUAUAAUAGUAAAAAUACUAAAGUUGAAUGUUGUAAAAAAACGCCGUGGUGCAGCGGCAGCGGCAGCGUCUGGCCAGGAGCAACAGAGGAUUGAGCAUCA
# B8: chr14:105235747:105235748:-_ENSG00000142208_ENST00000407796|hu_hu|motif|central (ssRNA)
# RNA: B7 RNA with U82G, A83G
# B9: 23376367_23376487_1679_3pUTR_ENSMUSG00000026158_ENSMUST00000027343|mouse|control|control (ssRNA)
# RNA: GGGAGUUCUACAGUCCGACGAUCAUUUGAAAACACAUCCUAAAUGUAUUCUUUUAUUGGAUCUGGUCUUAAAACUUCUUAUUUAAUGUCCAAUUCAUUGUGAUCCAAAAUAAAAAGGCUUACAGCAAAAGUCACAGGUGGCCACAACAGAGGAUUGAGCAUCA
# B10: chr14:105235747:105235748:-_ENSG00000142208_ENST00000407796|hu_mus|FALSE|FALSE (ssRNA)
# RNA: GGGAGUUCUACAGUCCGACGAUCGAAAAGCAAUUUUUAUUGAAUUUGGAGGGACAGUUUCUUAUUAUAAUAGUAAAAAUGCUGAAGCUGAAUGUUGUAAAAAACGACAUGGUGCAGCAAUGGCCAGCGUCUGGCCGGGAGGGGCAACAGAGGAUUGAGCAUCA
# B11: chr14:21319500:21319501:-_ENSMUSG00000021816_ENSMUST00000161445|mus_hu|motif|central (ssRNA)
# RNA: GGGAGUUCUACAGUCCGACGAUCGAGUUGUAUUCCAGGGCAUGAGGGAAGCAGGCCACCAAAGUAAAGGGAAAUACCAAACGGCAGUGGCAAUCAAUACAGGUCAAUAAUUGUGAAAAAUUAGCACAUGGUUCCAUUUAGUUUCAACAGAGGAUUGAGCAUCA
# B12: chr17:55760890:55760891:+_ENSG00000153944_ENST00000284073|hu_mus|FALSE|FALSE (ssRNA)
# RNA: GGGAGUUCUACAGUCCGACGAUCCAAUUUCAUAUGCAAUAUAAUACAGAAAGCAUGGCUGACCUUCAAUUUUAAAAAAAAAUGUAGUAAACUAUAUUGCUUUAUUCUUGAAGAUGCUGCUGCGGUGGGUGGAUGGCAGAGCGACAACAGAGGAUUGAGCAUCA
# B13: chr2:129025431:129025432:+_ENSMUSG00000027397_ENSMUST00000028880|mus_mus|motif|central (ssRNA)
# RNA: GGGAGUUCUACAGUCCGACGAUCUUGCCACAGUAGAUUCCAUUCUCUAGUGUAGUGGUUCUUUAAAUAAUAAGAGAAUUACGGAGCGGCUUUUGAGAUGUGUAAACGGAAUGAGGUAUCAAAAUGCUAUAAUAAAUAGUAUAUCAACAGAGGAUUGAGCAUCA
# B14: chr10:71978566:71978567:-_ENSG00000180817_ENST00000373232|hu_hu|motif|central (ssRNA)
# RNA: GGGAGUUCUACAGUCCGACGAUCUAAAGGGUCCUUUGUAGCAAUCUCCAUUUUUGCAUUAGACCAGCGUGGUACUUCAACGGCCAUGUGAAACACAUCCUUAUCUGCAUAAAUUGGAAUAUCAUGAAAUGGAGAUAUAUAUUGCAACAGAGGAUUGAGCAUCA
# Target: T1, UNK ZnF1-3
# Experiment: nsRBNS (natural sequence RNA bind-n-seq); RBNS binding buffer (assumed for nsRBNS): 25 mM Tris pH 7.5, 150 mM KCl, 3 mM MgCl2, 0.01% Triton X-100, 500 ug/ml BSA, 20 U/ml SUPERase-In, 4 C; UNK is unkempt and MSI1 is Musashi-1; names of the RNAs are library labels; protein concentration not given here; high values mean tight binding
row,Binder,binding signal
1,B1,0.553 enrichment R
2,B2,0.813 enrichment R
3,B3,1.54 enrichment R
4,B4,3.57 enrichment R
5,B5,0.363 enrichment R
6,B6,0.818 enrichment R
7,B7,7.85 enrichment R
8,B8,5.41 enrichment R
9,B9,0.637 enrichment R
10,B10,4.04 enrichment R
11,B11,2.39 enrichment R
12,B12,1.14 enrichment R
13,B13,1.26 enrichment R
14,B14,0.593 enrichment R
